Data from PubChem BioAssay.
Activity calls are given as the source filed them.

Columns and labels:
[1] = binders of probe aFSTL3 on microarray, primary screen, stem cell growth factor project, biochemical, small-molecule microarray, fluorescence 635/667 (AID 1064); conditions: higher = more signal;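 further: measures binding of the biotinylated anti-FSTL3 antibody to printed compounds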
[2] = binders from COS7 lysate, DM2A8 probe, primary screen, torsin A project, cell lysate, small-molecule microarray, fluorescence 635/667 (AID 1065); conditions: higher = more signal, COS7 lysate expressing mutant human TOR1A
[3] = binders of probe aFGF2 on microarray, primary screen, stem cell growth factor project, biochemical, small-molecule microarray, fluorescence 635/667 (AID 1067); conditions: higher = more signal;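 further: measures binding of biotinylated aFGF2 protein to printed compounds on slides; z-score merges feature fluorescence and signal-to-noise across triplicate slides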
[4] = binders of probe aFGF10 on microarray, primary screen, stem cell growth factor project, biochemical, small-molecule microarray, fluorescence 635/667 (AID 1071); conditions: higher = more signal;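 further: score merges 667 nm spot intensity and signal to noise from triplicate slides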
[5] = molecular target: Neurogenic locus notch homolog protein 2 (Homo sapiens) (UniProt Q04721); assay: Notch2 binders on small-molecule microarrays, primary screen, biochemical, small-molecule microarray, 635 nm fluorescence, stem cell growth factors (AID 1073); conditions: Notch2 binding, higher = more signal
[6] = molecular target: Pro-neuregulin-1, membrane-bound isoform (Homo sapiens) (UniProt Q02297); assay: NRG1 binders on small-molecule microarrays, primary screen, psychiatric disease protein project, biochemical, small-molecule microarray, fluorescence 635/667 (AID 1075); conditions: NRG1 binding, 635 nm fluorescence, higher = more signal;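 further: score combines 667 nm spot fluorescence with signal to noise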
[7] = test system: Neuregulin-1 EGF-like domain; assay: binders of neuregulin-1 EGF-like domain, primary screen, biochemical, small-molecule microarray, 635 nm fluorescence (AID 1081); conditions: small-molecule microarray binding, higher = more signal;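 further: binding of the protein to compounds printed on small-molecule microarray slides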
[8] = FRG1 promoter luciferase signal modulators, primary screen, FRG1 inhibition for FSHD, cell-based, C2C12 myotubes, firefly/Renilla luciferase, luminescence (AID 1084); conditions: higher = more signal, called active from +8 up or from −8 down
[9] = binders of probe aFST on microarray, primary screen, stem cell growth factor project, biochemical, small-molecule microarray, fluorescence 635/667 (AID 1086); conditions: higher = more signal;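 further: score merges 667 nm fluorescence with signal-to-noise of each printed compound spot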
[10] = binders of probe aHhip on microarray, primary screen, stem cell growth factor project, biochemical, small-molecule microarray, fluorescence 635/667 (AID 1087); conditions: higher = more signal;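 further: score merges spot fluorescence at 667nm with spot signal to noise ratio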
[11] = test system: PRMT1 (protein arginine N-methyltransferase 1); assay: PRMT1 binders on small-molecule microarrays, primary screen, biochemical, small-molecule microarray, 635 nm fluorescence (AID 1088); conditions: small-molecule microarray binding, higher = more signal;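 further: binding of Prmt1 protein to compounds spotted on small-molecule microarray slides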
[12] = yeast growth modulation, basal conditions, primary screen, YJM789 clinical isolate, OD600, 24 h (AID 1089);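 further: growth of clinical yeast isolate S. cerevisiae YJM 789 seeded 1000 cells per well; test concentration not given here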; conditions: S. cerevisiae YJM789 growth, higher = more signal, called active from +8 up or from −8 down
[13] = fission yeast growth modulation, primary screen, strain 972, OD600, 24 h, no modulator (AID 1090);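 further: basal condition with compound alone and no growth modifier present; test concentration not given here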; conditions: S. pombe 972 growth, higher = more signal, called active from +8 up or from −8 down
[14] = S. cerevisiae growth modulation with rapamycin, primary screen, strain BY4716, OD600, 96 h (AID 1091); conditions: higher = more signal, called active from +8 up or from −8 down; further: test concentration not given here
[15] = molecular target: Torsin-1A-interacting protein 2 (Homo sapiens) (UniProt Q8NFQ8); assay: LULL1 binders on small-molecule microarray, primary screen, cell lysate, human LULL1 lysate, 635/667 nm fluorescence (AID 1092); conditions: hLULL1 lysate binding, 635 nm fluorescence, higher = more signal;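 further: probe is lysate of COS7 cells overexpressing human LULL1; score merges per-feature 667 nm fluorescence with signal-to-noise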
[16] = E. coli growth modulation, two-sided OD650, primary screen, E. coli filamentation project, strain DRC41, 24 h (AID 1093); conditions: OD650, 24 h, higher = more signal, called active from +8 up or from −8 down;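 further: MC1000 strain lacking acrAB efflux and sulA so SOS filamentation is blocked; test concentration not given here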
[17] = small-molecule microarray binders of probe aLefty2, primary screen, biochemical, biotinylated probe, 635/667 nm fluorescence (AID 1094); conditions: higher = more signal;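 further: score merges spot fluorescence near 667 nm with spot signal-to-noise ratio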
[18] = test system: Noggin (protein binding on small-molecule microarray); assay: Noggin binders on small-molecule microarray, primary screen, biochemical, 635/667 nm fluorescence (AID 1095); conditions: 635 nm fluorescence, higher = more signal;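 further: score merges 667 nm feature fluorescence with signal to noise over triplicate slides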
[19] = molecular target: Neurogenic locus notch homolog protein 3 (Homo sapiens) (UniProt Q9UM47); assay: NOTCH3 binders on small-molecule microarray, primary screen, biochemical, 635/667 nm fluorescence (AID 1096); conditions: NOTCH3 binding, 635 nm fluorescence, higher = more signal
[20] = small-molecule microarray binders of probe aEGFR, primary screen, biochemical, biotinylated probe, 635/667 nm fluorescence (AID 1097); conditions: higher = more signal;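 further: probe is a biotinylated anti-EGFR antibody binding compounds printed on slides; score combines fluorescence near 667 nm and signal to noise of each spot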

Sequence of Neurogenic locus notch homolog protein 3 (Homo sapiens) (Q9UM47 whole entry, looked up): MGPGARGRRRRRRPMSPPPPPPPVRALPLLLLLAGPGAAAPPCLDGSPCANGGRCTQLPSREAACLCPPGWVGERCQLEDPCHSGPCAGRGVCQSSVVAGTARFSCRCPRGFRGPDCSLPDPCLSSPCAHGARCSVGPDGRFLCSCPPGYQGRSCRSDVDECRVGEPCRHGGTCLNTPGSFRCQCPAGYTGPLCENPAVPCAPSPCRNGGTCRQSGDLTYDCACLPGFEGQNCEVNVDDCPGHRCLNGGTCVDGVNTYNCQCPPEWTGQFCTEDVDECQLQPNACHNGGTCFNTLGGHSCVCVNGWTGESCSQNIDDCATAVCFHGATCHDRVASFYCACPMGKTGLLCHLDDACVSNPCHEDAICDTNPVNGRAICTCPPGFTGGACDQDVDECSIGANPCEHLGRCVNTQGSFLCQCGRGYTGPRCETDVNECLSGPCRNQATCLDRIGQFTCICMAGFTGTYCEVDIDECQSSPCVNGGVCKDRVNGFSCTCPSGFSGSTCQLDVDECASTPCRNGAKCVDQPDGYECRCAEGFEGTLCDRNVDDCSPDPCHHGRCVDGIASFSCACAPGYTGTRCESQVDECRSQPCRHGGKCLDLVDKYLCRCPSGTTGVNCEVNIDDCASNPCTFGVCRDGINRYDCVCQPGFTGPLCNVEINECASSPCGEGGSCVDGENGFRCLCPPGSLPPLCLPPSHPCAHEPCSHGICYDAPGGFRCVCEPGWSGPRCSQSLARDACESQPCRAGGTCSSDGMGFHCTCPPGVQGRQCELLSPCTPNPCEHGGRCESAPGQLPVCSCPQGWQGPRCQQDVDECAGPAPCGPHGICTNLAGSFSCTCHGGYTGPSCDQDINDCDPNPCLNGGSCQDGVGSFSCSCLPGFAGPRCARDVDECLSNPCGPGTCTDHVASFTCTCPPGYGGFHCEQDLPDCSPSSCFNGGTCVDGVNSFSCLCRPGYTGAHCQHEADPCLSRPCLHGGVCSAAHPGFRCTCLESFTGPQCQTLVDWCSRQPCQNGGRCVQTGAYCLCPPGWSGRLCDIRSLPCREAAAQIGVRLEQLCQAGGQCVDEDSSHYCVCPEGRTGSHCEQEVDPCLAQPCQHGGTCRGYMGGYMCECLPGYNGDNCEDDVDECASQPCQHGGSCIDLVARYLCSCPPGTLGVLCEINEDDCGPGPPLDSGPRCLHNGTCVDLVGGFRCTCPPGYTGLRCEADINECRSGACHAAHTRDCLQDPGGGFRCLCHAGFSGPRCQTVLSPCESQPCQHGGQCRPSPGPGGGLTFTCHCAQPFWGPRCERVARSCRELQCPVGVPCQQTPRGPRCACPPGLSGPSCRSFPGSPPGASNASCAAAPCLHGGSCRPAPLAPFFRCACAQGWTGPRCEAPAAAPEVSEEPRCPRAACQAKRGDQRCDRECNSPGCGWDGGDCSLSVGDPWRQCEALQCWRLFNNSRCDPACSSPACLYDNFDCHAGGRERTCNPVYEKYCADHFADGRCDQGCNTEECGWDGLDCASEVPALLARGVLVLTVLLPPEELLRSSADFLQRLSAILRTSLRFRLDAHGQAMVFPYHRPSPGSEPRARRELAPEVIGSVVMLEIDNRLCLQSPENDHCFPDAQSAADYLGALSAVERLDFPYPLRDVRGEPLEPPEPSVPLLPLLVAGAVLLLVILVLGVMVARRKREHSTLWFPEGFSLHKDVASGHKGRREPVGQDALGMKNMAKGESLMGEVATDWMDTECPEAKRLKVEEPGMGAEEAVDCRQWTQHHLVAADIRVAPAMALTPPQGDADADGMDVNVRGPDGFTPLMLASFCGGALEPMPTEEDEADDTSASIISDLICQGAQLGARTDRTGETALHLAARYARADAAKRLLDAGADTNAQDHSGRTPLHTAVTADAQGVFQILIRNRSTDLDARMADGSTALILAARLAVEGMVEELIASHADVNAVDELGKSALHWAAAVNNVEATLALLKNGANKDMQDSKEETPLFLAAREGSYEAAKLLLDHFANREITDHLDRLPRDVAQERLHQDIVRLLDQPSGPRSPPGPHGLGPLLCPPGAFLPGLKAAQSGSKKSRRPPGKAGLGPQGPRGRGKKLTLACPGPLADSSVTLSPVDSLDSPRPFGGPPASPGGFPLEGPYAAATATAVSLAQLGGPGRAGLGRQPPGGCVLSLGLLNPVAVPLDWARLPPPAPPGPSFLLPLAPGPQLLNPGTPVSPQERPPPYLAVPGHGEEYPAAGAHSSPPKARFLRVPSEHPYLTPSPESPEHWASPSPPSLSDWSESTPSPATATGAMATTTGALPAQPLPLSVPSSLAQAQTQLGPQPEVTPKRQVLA
Sequence of Neurogenic locus notch homolog protein 2 (Homo sapiens) (Q04721 whole entry, looked up, canonical isoform): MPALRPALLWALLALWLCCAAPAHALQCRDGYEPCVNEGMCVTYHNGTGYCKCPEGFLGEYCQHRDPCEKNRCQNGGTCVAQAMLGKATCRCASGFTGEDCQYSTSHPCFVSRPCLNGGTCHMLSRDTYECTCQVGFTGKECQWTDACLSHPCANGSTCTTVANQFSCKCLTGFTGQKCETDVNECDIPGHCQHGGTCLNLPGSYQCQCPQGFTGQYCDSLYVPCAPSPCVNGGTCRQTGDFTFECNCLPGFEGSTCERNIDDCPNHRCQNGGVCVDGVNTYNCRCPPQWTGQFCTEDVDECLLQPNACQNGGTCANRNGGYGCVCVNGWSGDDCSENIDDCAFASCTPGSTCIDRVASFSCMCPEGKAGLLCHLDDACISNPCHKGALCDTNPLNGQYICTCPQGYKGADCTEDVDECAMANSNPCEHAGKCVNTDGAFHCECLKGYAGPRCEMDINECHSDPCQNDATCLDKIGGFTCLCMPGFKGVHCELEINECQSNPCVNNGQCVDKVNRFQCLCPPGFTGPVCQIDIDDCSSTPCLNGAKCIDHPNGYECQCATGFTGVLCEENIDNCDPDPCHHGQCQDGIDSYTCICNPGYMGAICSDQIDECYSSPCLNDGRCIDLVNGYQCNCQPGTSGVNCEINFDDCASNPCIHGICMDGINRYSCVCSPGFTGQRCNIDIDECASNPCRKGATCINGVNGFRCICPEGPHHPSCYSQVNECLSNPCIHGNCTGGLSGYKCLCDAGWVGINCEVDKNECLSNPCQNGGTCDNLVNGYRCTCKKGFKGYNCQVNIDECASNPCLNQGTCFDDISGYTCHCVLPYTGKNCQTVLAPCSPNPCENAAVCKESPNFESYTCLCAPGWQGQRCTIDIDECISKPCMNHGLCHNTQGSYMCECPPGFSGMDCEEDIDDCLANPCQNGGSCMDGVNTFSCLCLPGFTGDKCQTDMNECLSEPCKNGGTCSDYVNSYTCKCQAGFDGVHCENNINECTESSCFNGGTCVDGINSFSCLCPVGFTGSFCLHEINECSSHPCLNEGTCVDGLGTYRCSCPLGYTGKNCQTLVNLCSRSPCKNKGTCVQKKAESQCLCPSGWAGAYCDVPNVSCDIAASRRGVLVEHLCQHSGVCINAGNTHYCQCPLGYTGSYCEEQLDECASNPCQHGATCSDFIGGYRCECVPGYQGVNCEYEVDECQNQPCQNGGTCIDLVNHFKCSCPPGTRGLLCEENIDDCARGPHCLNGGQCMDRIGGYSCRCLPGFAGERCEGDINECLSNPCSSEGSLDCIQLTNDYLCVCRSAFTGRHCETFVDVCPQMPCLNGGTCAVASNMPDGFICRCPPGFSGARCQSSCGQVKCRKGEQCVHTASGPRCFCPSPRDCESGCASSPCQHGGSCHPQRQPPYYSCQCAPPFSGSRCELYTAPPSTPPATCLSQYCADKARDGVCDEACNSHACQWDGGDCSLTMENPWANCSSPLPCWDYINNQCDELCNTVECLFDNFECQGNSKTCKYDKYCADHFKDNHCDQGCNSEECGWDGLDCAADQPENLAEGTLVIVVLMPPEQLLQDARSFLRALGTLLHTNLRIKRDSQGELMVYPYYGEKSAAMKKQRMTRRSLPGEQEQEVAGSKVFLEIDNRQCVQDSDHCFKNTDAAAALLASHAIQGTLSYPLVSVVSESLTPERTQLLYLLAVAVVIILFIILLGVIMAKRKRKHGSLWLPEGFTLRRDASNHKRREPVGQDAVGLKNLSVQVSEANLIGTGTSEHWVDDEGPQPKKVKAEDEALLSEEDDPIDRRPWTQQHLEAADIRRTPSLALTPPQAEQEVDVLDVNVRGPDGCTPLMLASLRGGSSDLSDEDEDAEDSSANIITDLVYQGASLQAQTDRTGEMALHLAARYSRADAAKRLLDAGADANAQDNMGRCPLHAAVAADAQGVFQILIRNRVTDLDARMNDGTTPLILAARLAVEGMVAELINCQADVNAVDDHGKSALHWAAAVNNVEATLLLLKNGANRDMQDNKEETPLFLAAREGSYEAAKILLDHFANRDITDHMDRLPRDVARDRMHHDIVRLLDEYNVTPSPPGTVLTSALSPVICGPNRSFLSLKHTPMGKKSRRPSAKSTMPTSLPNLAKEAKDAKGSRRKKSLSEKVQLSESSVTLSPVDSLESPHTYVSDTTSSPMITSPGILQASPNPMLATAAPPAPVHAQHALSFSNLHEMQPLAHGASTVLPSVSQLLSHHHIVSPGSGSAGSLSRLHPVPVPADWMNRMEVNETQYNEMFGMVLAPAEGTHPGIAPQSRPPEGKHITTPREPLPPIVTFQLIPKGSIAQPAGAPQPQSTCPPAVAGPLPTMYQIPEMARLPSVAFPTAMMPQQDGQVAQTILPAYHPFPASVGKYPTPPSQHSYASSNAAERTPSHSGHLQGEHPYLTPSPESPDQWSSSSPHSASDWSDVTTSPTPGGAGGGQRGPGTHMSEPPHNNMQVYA

SMILES	composite z-score [1]	composite z-score [2]	composite z-score [3]	composite z-score [4]	composite z-score [5]	composite z-score [6]	composite z-score [7]	z-score [8]	composite z-score [9]	composite z-score [10]	composite z-score [11]	z-score [12]	z-score [13]	z-score [14]	composite z-score [15]	z-score [16]	composite z-score [17]	composite z-score [18]	composite z-score [19]	composite z-score [20]
CCOc1cc(C(O)C2C=CC3C(=O)N(C)C(=O)C3N2Nc2ccccc2)ccc1O (stereo not given)	-0.329	0.101	0.0827	0.305	1.46	1.78	1.49	0.55 (inactive)	0.472	0.24	1.13	0.921 (inactive)	1.23 (inactive)	1.97 (inactive)	1.84	-0.0866 (inactive)	0.0258	-0.386	0.679	0.0439
CC(C)(C)OC(=O)CC[C@@]1(C(=O)NCc2ccccc2)N=C(c2ccc(OCCCO)cc2)O[C@@H]1c1ccccc1N=[N+]=[N-]	0.418	0.559	0.246	0.885	1.64	1.75	0.968	1.16 (inactive)	1.13	0.0115	1.56	0.704 (inactive)	0.501 (inactive)	3.64 (inactive)	3.25	0.516 (inactive)	0.372	0.878	1.05	0.224
COC(=O)[C@@]1(Cc2ccc(F)cc2)[C@H]2c3cc(C(=O)N(C)C)n(Cc4cc(F)cc5c4OCOC5)c3C[C@H]2CN1C(=O)c1ccccc1	0.149	0.199	-0.0002	0.964	1.56	1.81	1.27	-1.82 (inactive)	1.03	-0.319	1.17	-1.23 (inactive)	0.446 (inactive)	1.78 (inactive)	3.32	-0.375 (inactive)	0.44	0.378	1.04	0.118
CC(=O)NCCCC[C@@H]1NC(=O)[C@@H]2C[C@H](C(=O)NCCCC[N+](C)(C)C)[C@H](c3ccc(O)cc3)N2C1=O	-0.235	1.74	0.0056	0.88	-0.188	1.21	1.19	1.32 (inactive)	0.177	0.224	1.54	0.305 (inactive)	-0.266 (inactive)	-1.29 (inactive)	1.46	0.0855 (inactive)	-0.0774	1.36	1.09	-0.0131
CCCCCCc1nc(-c2cc(C)c(OC)c(C)c2)c(C)c2c1[Si](C(C)C)(C(C)C)OC2	-0.0656	0.0489	-0.093	-0.0949	0.0241	-0.391	-0.453	0.785 (inactive)	0.021	-0.116	-0.92	0.0333 (inactive)	-0.922 (inactive)	0.276 (inactive)	-0.407	0.352 (inactive)	-0.0915	0.058	-0.127	-0.171
CCCNC(=O)[C@@H]1c2ccccc2C(=O)N(C(C)C)[C@H]1c1ccc(CO)cc1	0.277	-0.638	-0.112	-0.303	-0.664	1.23	1.2	-0.273 (inactive)	0.103	-0.271	0.541	0.853 (inactive)	0.668 (inactive)	-0.148 (inactive)	0.618	0.924 (inactive)	-0.0458	-0.231	-0.421	-0.196
O=C1O[C@@H](c2ccccc2)[C@@H](c2ccccc2)N2[C@@H](c3ccc(OCCO)cc3)[C@]3(C(=O)Nc4ccccc43)[C@@H](C(=O)O)[C@H]12	0.161	0.144	-0.0336	1.02	0.381	1.5	1.45	-0.0089 (inactive)	0.0284	-0.407	0.194	0.264 (inactive)	-0.272 (inactive)	-0.219 (inactive)	3.09	0.852 (inactive)	0.176	-0.179	-0.239	0.247
COc1ccc(C(O)C2C=CC3C(=O)N(c4ccccc4)C(=O)C3N2Nc2ccc([N+](=O)[O-])cc2)cc1 (stereo not given)	0.928	-0.0823	0.25	0.935	1.64	0.546	1.16	-1 (inactive)	1.18	-0.149	1.11	0.137 (inactive)	1.4 (inactive)	3.22 (inactive)	3.09	-0.909 (inactive)	0.432	0.0062	1.1	0.239
CN(C)C(=O)[C@@]1(CCS(=O)(=O)c2ccccc2)N=C(c2ccc(OCCCO)cc2)O[C@H]1c1ccccc1	-0.0356	0.79	0.163	0.746	1.35	2.13	1.34	-0.522 (inactive)	1.52	0.0401	1.07	-0.308 (inactive)	-0.255 (inactive)	0.117 (inactive)	3.51	-0.16 (inactive)	0.0932	-0.135	1.08	-0.0215
CN1C(=O)C2C=CC(C(O)COCc3ccccc3)N(N(c3ccccc3)c3ccccc3)C2C1=O (stereo not given)	0.0199	-0.177	0.0472	0.631	1.55	1.29	1.03	0.0958 (inactive)	1.1	-0.0563	0.482	0.298 (inactive)	-1.86 (inactive)	0.544 (inactive)	2.11	-0.0181 (inactive)	0.388	-0.419	0.894	0.726
